For 15 compounds, AC50 and outcome results are on record in PubChem BioAssay (EPA / NIEHS).

Read-out in assay [1]: Monokine induced gamma interferon (MIG), CXCL9 (gene 4283)
The experiment in a line: BSK_SAg_MIG: BioMAP Diversity Plus: SAg Assay for Monokine induced gamma interferon (MIG) Biomarker Activity (AID 2283092). Conditions: primary human HUVEC with PBMC; actives raise or lower the signal. A digest of the protocol:
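Endothelial cells and PBMC were co-cultured, exposed to test chemicals, and sampled 24 h later. MIG was measured by ELISA, and responses were fitted in both directions relative to DMSO.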

Assay [2] is described as follows: BSK_SAg_PBMCCytotoxicity: PBMC Cytotoxicity Assessment in the BioMAP Diversity Plus: SAg Assay (AID 2283093).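 Further: PBMC viability measured as Alamar Blue reduction fluorescence at 546/580 nm; fitted both ways against DMSO so a hit may be loss or gain of signal.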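 On AC50: PBMC superantigen activated with SEB plus TSST-1 one hour after compound addition.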 Conditions: primary human HUVEC with PBMC. The method in brief: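 Compound added to 75,000 PBMC/well for 1 h; SEB and TSST-1 then added at 20 ng/mL final each; 90 h incubation; Alamar Blue 6 h; read 546/580 nm ex/em. Activity fitted bidirectionally relative to DMSO baseline.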

Read-out in assay [3]: Interleukin-8 (IL8), CXCL8 (gene 3576)
As to the kind of experiment: BSK_SAg_IL8: BioMAP Diversity Plus: SAg Assay for Interleukin-8 (IL8) Biomarker Activity (AID 2283094). To be noted: primary human HUVEC with PBMC; actives raise or lower the signal. A digest of the protocol: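 ELISA read-out of IL-8 in a primary human vascular co-culture (umbilical vein endothelium plus PBMC), taken 24 h after compound addition. Values derive from bidirectional fits against DMSO negative controls.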

Assay [4] is described as follows: BSK_SAg_Proliferation: Cell Proliferation Assessment in the BioMAP Diversity Plus: SAg Assay (AID 2283095).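 Further: relative cell number as total protein by SRB absorbance in sub-confluent culture.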 Conditions: primary human HUVEC with PBMC. The method in brief:
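Cells (endothelium plus PBMC, human primary) were dosed with chemical, cultured 96 h, fixed in 10% TCA and stained with 0.1% SRB. Absorbance at 560 nm gave relative protein, fitted bidirectionally relative to DMSO.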

Assay [5] can be described thus: BSK_SAg_SRB: Viability Assessment in the BioMAP Diversity Plus: SAg Assay (AID 2283096).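 Further: cells read one day after compound addition; hits may be either gain or loss of signal compared with DMSO.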 To be noted: primary human HUVEC with PBMC. A digest of the protocol:
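Total protein by sulforhodamine B staining, 24 h after dosing, in HUVEC–PBMC co-culture; DMSO-referenced bidirectional fitting.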

Read-out in assay [6]: E-selectin (Homo sapiens) (UniProt P16581)
The experiment in a line: BSK_SAg_Eselectin: BioMAP Diversity Plus: SAg Assay for Eselectin Biomarker Activity (AID 2283091). To be noted: primary human HUVEC with PBMC; actives raise or lower the signal. The method in brief:
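Human umbilical vein endothelial cells co-cultured with peripheral blood mononuclear cells, SAg system. E-selectin is measured by ELISA 24 h after dosing and fitted bidirectionally against DMSO. Cytotoxicity is checked by SRB staining of parallel cultures.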

The target in assay [7] is human CYP2A6, CYP2A6 (gene 1548) (UniProt P11509). As to the kind of experiment: NVS_ADME_hCYP2A6: NovaScreen (NVS) CYP450-related Enzyme Activity (ADME) Assay for human CYP2A6 (AID 2283099; active means hit-call score of the fitted dose curve at least 0.9, where 1 is the maximum). A digest of the protocol:
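Recombinant human CYP2A6 expressed in insect cells, cell-free; fluorogenic substrate turnover read by fluorescence intensity 0.5 h after dosing. Primary screen 10 uM in duplicate, then concentration-response up to 20 uM; acetonitrile as negative control.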

The target of assay [8] is human CYP1A2, CYP1A2 (gene 1544) (UniProt P05177). As to the kind of experiment: NVS_ADME_hCYP1A2: NovaScreen (NVS) CYP450-related Enzyme Activity (ADME) Assay for human CYP1A2 (AID 2283102; active means hit-call score of the fitted dose curve at least 0.9, where 1 is the maximum;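 further: potency for inhibition since loss of fluorescence marks reduced CYP1A2 activity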). A digest of the protocol:
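Recombinant human CYP1A2 from insect cells, cell-free, fluorogenic substrate; read 0.5 h after dosing with loss of fluorescence signal indicating inhibition. Primary screen in duplicate at 10 uM, acetonitrile as negative control.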

Assay [9] addresses human CYP2J2, CYP2J2 (gene 1573) (UniProt P51589). The experiment in a line: NVS_ADME_hCYP2J2: NovaScreen (NVS) CYP450-related Enzyme Activity (ADME) Assay for human CYP2J2 (AID 2283106; active means hit-call score of the fitted dose curve at least 0.9, where 1 is the maximum). A digest of the protocol: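 Cell-free assay of recombinant CYP2J2 with a fluorogenic substrate, read 1 h after dosing; loss of signal versus acetonitrile. Primary screen at 10 uM in duplicate, then concentration-response up to 20 uM for chemicals passing threshold (e.g., 30% inhibition).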

The target of assay [10] is rat CYP2A1, Cyp2a1 (gene 24894) (UniProt P11711). The experiment in a line: NVS_ADME_rCYP2A1: NovaScreen (NVS) CYP450-related Enzyme Activity (ADME) Assay for rat CYP2A1 (AID 2283114). A digest of the protocol: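 Recombinant rat CYP2A1, cell-free, fluorogenic substrate turnover read by fluorescence intensity 0.75 h after dosing. Primary screen at 10 uM in duplicate; actives rerun as concentration-response up to 20 uM; loss of signal versus acetonitrile control.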

The target in assay [11] is rat CYP1A2, Cyp1a2 (gene 24297) (UniProt P04799). The experiment in a line: NVS_ADME_rCYP1A2: NovaScreen (NVS) CYP450-related Enzyme Activity (ADME) Assay for rat CYP1A2 (AID 2283115; active means hit-call score of the fitted dose curve at least 0.9, where 1 is the maximum). A digest of the protocol:
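Cell-free recombinant rat enzyme with fluorogenic substrate, read by fluorescence intensity 1 hour after dosing. Loss of signal versus acetonitrile negative control; primary screen at 10 uM in duplicate, actives followed in concentration series.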

The target in assay [12] is Cytochrome P450 2C19 (Homo sapiens) (UniProt P33261). The experiment in a line: NVS_ADME_hCYP2C19: NovaScreen (NVS) CYP450-related Enzyme Activity (ADME) Assay for human CYP2C19 (AID 2283113; active means hit-call score of the fitted dose curve at least 0.9, where 1 is the maximum;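 on AC50: potency for inhibition seen as loss of fluorescent signal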). A digest of the protocol:
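Cell-free recombinant human CYP2C19 from insect cells, fluorescent substrate; activity read by fluorescence intensity 1 h after dosing. Primary screen in duplicate at 10 uM; actives retested in concentration series. Signal loss versus acetonitrile negative control.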

In assay [13] the target is human CYP19A1, CYP19A1 (gene 1588) (UniProt P11511). The experiment in a line: NVS_ADME_hCYP19A1: NovaScreen (NVS) CYP450-related Enzyme Activity (ADME) Assay for human CYP19A1 (AID 2283098; active means hit-call score of the fitted dose curve at least 0.9, where 1 is the maximum;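 on AC50: potency for inhibitors seen as loss of fluorescent enzyme signal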). The method in brief:
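Biochem, cell-free; recombinant enzyme + specific substrate; fluorescence intensity at 0.5 h post-dose; 10 uM duplicate primary, conc. series for actives; acetonitrile = negative control/baseline; positive and negative controls on every plate.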

Assay [14] deals with human CYP2C8, CYP2C8 (gene 1558) (UniProt P10632). The experiment in a line: NVS_ADME_hCYP2C8: NovaScreen (NVS) CYP450-related Enzyme Activity (ADME) Assay for human CYP2C8 (AID 2283104). A digest of the protocol: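 Recombinant human CYP2C8 with fluorogenic substrate, 0.5 h, fluorescence intensity; signal loss fitted versus acetonitrile. Screened in duplicate at 10 uM, then actives run in concentration-response up to 20 uM.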

The target of assay [15] is Cytochrome P450 3A4 (Homo sapiens) (UniProt P08684). The experiment in a line: NVS_ADME_hCYP3A4: NovaScreen (NVS) CYP450-related Enzyme Activity (ADME) Assay for human CYP3A4 (AID 2283110; active means hit-call score of the fitted dose curve at least 0.9, where 1 is the maximum). A digest of the protocol:
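Compounds were first screened in duplicate at 10 uM against recombinant CYP3A4 produced in insect cells, then actives were run in concentration series. Enzyme activity was measured by fluorescence after 0.33 hour, with acetonitrile as baseline.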

Assay [16] has as its target human CYP1A1, CYP1A1 (gene 1543) (UniProt P04798). As to the kind of experiment: NVS_ADME_hCYP1A1: NovaScreen (NVS) CYP450-related Enzyme Activity (ADME) Assay for human CYP1A1 (AID 2283100; active means hit-call score of the fitted dose curve at least 0.9, where 1 is the maximum). The method in brief:
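Recombinant CYP1A1 with a fluorogenic substrate, cell-free, read 1 h after dosing; acetonitrile as negative control. Single-concentration screen at 10 uM in duplicate, then concentration-response up to 20 uM for chemicals meeting ~30% inhibition threshold.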

Assay [17] has as its target Cytochrome P450 2C18 (Homo sapiens) (UniProt P33260). As to the kind of experiment: NVS_ADME_hCYP2C18: NovaScreen (NVS) CYP450-related Enzyme Activity (ADME) Assay for human CYP2C18 (AID 2283103). A digest of the protocol:
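Cell-free recombinant human CYP2C18 with fluorogenic substrate; fluorescence intensity read 0.5 h after dosing. Single-point screen at 10 uM in duplicate, then concentration-response up to 20 uM; loss of signal fitted against acetonitrile baseline.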

Several values for one entry are separate records, joined by “and”; a condition that tells them apart may be missing. Identical values can stand only once. Inconclusive results are not listed. More than one record can exist for a structure, and the calls need not agree. Activity calls are given as the source filed them. How the source made its calls, unless noted: active means hit-call score of the fitted dose curve at least 0.9, where 1 is the maximum; inactive means score below 0.9.

human CYP19A1, CYP19A1 (gene 1588), sequence (P11511 whole entry, looked up): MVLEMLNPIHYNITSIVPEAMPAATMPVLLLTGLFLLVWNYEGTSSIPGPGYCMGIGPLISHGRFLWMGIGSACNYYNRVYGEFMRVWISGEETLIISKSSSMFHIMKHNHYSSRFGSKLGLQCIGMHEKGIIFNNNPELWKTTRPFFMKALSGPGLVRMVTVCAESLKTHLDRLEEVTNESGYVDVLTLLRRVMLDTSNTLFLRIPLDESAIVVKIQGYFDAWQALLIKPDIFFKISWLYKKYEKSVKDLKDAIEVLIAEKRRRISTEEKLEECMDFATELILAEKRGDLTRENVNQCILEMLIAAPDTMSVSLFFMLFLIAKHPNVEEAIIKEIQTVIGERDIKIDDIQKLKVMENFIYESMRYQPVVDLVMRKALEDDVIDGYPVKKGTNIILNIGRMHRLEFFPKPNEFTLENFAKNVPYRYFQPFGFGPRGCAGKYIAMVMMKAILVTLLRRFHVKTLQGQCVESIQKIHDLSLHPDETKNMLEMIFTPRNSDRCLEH
E-selectin (Homo sapiens), sequence (P16581 whole entry, looked up): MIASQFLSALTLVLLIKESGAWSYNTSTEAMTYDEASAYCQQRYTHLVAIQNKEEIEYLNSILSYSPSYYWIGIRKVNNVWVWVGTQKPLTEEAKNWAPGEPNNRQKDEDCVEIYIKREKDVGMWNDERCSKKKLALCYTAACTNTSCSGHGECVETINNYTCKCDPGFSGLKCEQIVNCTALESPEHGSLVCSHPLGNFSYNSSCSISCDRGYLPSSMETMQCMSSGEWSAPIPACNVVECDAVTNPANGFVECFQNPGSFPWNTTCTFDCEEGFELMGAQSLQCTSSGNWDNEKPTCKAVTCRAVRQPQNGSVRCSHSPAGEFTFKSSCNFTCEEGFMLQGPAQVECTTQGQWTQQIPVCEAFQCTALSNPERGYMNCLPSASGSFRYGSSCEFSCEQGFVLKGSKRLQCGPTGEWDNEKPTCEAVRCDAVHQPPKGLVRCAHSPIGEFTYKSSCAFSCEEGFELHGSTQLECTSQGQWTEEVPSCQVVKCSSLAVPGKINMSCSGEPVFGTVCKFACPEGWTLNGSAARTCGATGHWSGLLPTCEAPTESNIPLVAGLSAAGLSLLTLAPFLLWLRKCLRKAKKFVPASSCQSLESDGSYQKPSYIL
human CYP1A1, CYP1A1 (gene 1543), sequence (P04798 whole entry, looked up): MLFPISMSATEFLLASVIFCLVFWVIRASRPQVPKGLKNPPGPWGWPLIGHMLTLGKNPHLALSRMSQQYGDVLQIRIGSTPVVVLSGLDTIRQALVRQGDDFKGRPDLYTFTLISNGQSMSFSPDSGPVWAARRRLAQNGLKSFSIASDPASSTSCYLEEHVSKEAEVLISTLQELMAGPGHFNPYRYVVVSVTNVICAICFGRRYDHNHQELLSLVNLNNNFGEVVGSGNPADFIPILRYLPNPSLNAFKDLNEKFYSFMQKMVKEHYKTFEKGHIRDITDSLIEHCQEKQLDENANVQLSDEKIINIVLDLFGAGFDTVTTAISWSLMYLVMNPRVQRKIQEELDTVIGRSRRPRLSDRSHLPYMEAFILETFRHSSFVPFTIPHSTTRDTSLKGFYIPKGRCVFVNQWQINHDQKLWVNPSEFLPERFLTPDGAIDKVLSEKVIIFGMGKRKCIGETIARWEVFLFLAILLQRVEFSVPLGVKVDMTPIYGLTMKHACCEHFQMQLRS
human CYP2A6, CYP2A6 (gene 1548), sequence (P11509 whole entry, looked up): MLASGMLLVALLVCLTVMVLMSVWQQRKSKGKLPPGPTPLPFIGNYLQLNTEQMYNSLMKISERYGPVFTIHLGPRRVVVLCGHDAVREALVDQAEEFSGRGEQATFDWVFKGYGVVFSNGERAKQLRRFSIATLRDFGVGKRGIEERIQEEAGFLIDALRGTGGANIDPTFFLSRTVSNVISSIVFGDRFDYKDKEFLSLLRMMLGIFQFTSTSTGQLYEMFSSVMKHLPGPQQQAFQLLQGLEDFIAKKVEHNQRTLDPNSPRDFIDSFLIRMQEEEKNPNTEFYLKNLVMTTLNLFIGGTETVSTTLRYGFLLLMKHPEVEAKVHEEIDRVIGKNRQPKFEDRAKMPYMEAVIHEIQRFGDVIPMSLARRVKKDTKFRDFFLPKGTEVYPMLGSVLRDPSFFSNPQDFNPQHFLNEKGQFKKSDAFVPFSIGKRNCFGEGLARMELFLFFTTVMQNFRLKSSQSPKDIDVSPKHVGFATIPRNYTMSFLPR
Cytochrome P450 3A4 (Homo sapiens), sequence (P08684 whole entry, looked up): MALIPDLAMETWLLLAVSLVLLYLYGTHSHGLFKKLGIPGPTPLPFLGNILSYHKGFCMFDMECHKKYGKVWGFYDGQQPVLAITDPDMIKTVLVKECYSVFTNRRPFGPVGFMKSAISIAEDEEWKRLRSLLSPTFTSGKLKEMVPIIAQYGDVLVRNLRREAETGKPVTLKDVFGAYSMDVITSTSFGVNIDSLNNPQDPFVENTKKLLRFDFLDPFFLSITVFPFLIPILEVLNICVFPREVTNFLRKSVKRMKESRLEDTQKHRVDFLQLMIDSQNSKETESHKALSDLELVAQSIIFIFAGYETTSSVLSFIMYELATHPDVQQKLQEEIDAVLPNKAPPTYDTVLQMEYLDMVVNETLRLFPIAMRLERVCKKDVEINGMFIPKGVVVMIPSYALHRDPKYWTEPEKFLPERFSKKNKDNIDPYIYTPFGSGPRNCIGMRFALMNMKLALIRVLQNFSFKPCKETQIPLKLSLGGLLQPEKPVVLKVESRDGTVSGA
rat CYP2A1, Cyp2a1 (gene 24894), sequence (P11711 whole entry, looked up): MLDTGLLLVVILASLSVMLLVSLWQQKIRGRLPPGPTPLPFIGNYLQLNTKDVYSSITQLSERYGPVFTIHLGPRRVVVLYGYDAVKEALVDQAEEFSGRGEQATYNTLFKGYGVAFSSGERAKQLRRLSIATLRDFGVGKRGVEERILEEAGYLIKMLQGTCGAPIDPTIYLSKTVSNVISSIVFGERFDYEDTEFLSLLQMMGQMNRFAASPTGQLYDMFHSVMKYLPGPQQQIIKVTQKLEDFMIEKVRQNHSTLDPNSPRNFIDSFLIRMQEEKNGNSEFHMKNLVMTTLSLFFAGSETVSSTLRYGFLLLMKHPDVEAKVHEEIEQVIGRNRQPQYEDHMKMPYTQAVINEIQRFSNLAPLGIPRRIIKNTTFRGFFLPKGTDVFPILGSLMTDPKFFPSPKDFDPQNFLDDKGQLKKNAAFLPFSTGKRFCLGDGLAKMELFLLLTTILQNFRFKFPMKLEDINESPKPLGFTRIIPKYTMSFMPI
rat CYP1A2, Cyp1a2 (gene 24297), sequence (P04799 whole entry, looked up): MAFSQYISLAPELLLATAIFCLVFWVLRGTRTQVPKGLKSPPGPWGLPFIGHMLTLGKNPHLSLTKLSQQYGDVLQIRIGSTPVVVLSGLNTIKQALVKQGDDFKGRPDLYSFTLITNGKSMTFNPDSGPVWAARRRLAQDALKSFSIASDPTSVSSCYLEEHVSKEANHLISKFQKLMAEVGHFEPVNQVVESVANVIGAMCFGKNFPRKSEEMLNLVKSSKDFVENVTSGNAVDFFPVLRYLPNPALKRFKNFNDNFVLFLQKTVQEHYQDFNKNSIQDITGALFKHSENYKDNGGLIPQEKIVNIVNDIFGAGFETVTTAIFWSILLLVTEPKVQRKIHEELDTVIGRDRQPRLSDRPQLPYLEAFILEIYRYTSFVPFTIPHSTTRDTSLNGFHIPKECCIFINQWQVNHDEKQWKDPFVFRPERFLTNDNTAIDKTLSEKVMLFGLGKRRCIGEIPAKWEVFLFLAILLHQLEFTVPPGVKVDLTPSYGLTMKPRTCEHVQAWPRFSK
human CYP1A2, CYP1A2 (gene 1544), sequence (P05177 whole entry, looked up): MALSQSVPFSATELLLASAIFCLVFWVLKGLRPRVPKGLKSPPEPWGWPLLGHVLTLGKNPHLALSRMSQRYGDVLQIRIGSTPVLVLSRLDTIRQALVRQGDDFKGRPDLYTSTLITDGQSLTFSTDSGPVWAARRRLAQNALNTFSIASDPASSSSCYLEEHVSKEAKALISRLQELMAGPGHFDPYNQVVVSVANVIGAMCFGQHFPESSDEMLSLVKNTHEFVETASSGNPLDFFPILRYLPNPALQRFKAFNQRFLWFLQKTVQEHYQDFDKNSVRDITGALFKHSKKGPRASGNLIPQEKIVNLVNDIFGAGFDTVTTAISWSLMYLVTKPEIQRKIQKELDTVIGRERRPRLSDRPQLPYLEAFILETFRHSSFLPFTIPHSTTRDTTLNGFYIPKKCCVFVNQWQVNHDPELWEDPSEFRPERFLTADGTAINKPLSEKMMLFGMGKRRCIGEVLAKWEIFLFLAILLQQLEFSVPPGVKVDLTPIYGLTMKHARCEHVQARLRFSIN
Cytochrome P450 2C18 (Homo sapiens), sequence (P33260 whole entry, looked up): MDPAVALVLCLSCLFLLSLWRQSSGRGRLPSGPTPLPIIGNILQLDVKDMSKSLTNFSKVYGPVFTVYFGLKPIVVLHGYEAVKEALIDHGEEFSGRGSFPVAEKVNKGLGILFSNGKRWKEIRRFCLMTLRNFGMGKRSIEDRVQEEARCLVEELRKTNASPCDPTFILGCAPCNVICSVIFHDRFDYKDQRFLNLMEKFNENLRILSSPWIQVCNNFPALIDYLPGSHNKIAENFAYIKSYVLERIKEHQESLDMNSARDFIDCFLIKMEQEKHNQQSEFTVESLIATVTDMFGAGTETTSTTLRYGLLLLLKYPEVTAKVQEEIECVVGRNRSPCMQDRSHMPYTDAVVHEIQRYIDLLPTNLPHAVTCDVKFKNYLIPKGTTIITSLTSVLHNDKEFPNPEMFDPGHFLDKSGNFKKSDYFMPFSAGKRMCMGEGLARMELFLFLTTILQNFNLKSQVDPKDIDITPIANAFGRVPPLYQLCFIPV

For the compound `CCC(C)(C)C(=O)OC1=C(c2ccc(Cl)cc2Cl)C(=O)OC12CCCCC2`, the AC50 is 21.3 µM (active) in [1]; 26.5 µM (active) in assay [2]; 4.73 µM (active) in [3]; 12.3 µM (active) in assay [4]; 32.8 µM (active) in assay [5].
Consider `CNC(=O)Oc1cccc(N=CN(C)C)c1`, for which the outcome in [1], in assay [2], in [3] and in [5] was inactive. In addition, in assay [4], the half-maximal activity concentration (AC50) is 17.9 µM (active).
`CCc1ccc(C(=O)NN(C(=O)c2cc(C)cc(C)c2)C(C)(C)C)cc1`: the outcome in assay [1], in [2] and in assay [5] was inactive. Further, the AC50 in [3] was 11.3 µM (active); in assay [4] it was 17.7 µM (active).
On to `CNC(=O)Oc1ccccc1OC(C)C`, for which the result in assay [1], in assay [2], in [3], in assay [4] and in [5] was inactive.
Turning to `O=C(Nc1ccccc1)Nc1cnns1`, the outcome in assay [6], in assay [1], in [2], in assay [3], in [4] and in assay [5] was inactive. The call in [9] and in [11] was inactive. Besides, the AC50 in [7] is 5.8 µM (active); in assay [8], 3.55 µM (active); in [10], 6.13 µM (active).
For `COC(=O)c1ccccc1S(=O)(=O)NC(=O)N(C)c1nc(C)nc(OC)n1`, the result in assay [1], in assay [2], in assay [3], in assay [4] and in assay [5] was inactive.
On to `CNC(=O)/C=C(\C)OP(=O)(OC)OC`, for which the outcome in [1], in assay [2], in assay [3], in assay [4] and in assay [5] was inactive.
On to `C[C@H]1[C@H](c2ccc(Cl)cc2)SC(=O)N1C(=O)NC1CCCCC1`, for which the AC50 was 15.2 µM (active) in assay [6]; 13.6 µM (active) in [3]; 18.1 µM (active) in [4]; 9.32 µM (active) in [5]; 7.38 µM (active) in [12]. Also, the result in assay [1] and in [2] was inactive.
For the compound `CCCN(CCC)c1c([N+](=O)[O-])cc(C(F)(F)F)cc1[N+](=O)[O-]`, the concentration at half-maximal activity (AC50) in assay [6] was 15.4 µM (active); in assay [2], 15 µM (active); in assay [3], 24.9 µM (active); in assay [4] it was 24.4 µM (active); in [5], 20 µM (active). Also, the result in assay [1] and in assay [13] was inactive.
For the compound `CC1(c2ccc(Oc3ccccc3)cc2)OC(=O)N(Nc2ccccc2)C1=O` (stereo not drawn), the AC50 in [1] is 34.1 µM (active); in assay [3], 11.8 µM (active); in assay [4], 16.9 µM (active); in [5], 30.3 µM (active). Besides, the outcome in assay [2] was inactive.
Regarding `N#Cc1c(Cl)c(Cl)c(Cl)c(C#N)c1Cl`, the AC50 was 0.959 µM (active) in assay [6]; 1.83 µM (active) in [1]; 1.4 µM (active) in assay [2]; 1.74 µM (active) in [3]; 0.197 µM (active) in [4]; 2.27 µM (active) in assay [5]. Besides, the AC50 is 192 nM (active) in assay [13], 0.406 µM (active) in [8], 0.213 µM (active) in assay [14] and 0.302 µM (active) in assay [15]. In addition, the result in [7], in [12] and in assay [11] was inactive.
With `COC(=O)c1ccccc1CS(=O)(=O)NC(=O)Nc1nc(OC)cc(OC)n1`, the outcome in assay [6], in [1], in assay [2], in assay [3], in assay [4] and in assay [5] was inactive.
Regarding `Clc1ccccc1-c1nnc(-c2ccccc2Cl)nn1`, the result in [6], in assay [1], in assay [2], in [3], in assay [4] and in assay [5] was inactive.
Take `CC(C)(C)C(O)C(Oc1ccc(Cl)cc1)n1cncn1` (stereo not drawn): the result in assay [1], in assay [2], in assay [3], in [4], in [5] and in assay [7] was inactive. For the same compound, the outcome in assay [16] and in [15] was inactive. The half-maximal activity concentration (AC50) is 3.38 µM (active) in assay [2]; 10.6 µM (active) in [3]; 15 µM (active) in [4]; 7.34 µM (active) and 2.41 µM (active) in assay [13]; 7.11 µM (active) in assay [16]; 7.93 µM (active) in [17]. The concentration at half-maximal activity (AC50) in assay [12] is 1.29 µM (active) and 1.71 µM (active) and 1.18 µM (active); in [10] it was 3.66 µM (active).
With `COP(=O)(OC)OC=C(Cl)Cl`, the AC50 in [6] was 28.9 µM (active); in assay [4], 20 µM (active). The outcome in assay [1], in [2], in assay [3], in assay [5] and in assay [13] was inactive.
